Rows were chosen to be rich in hits. Some 2.2% of all compounds tested hit in one or more screens of this group.
BaF3 parental: parental Ba/F3 viability inhibition as JAK2V617F counter-screen; CellTiter-Glo ATP luminescence; inhibition, % at 5.6 µM; 220,000 compounds, 1.1% hits; AID 1486;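 active = inhibition above a per-campaign cutoff, the mean inhibition of all tested compounds plus 3 SD, cut at about 27% in these data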;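 note: 0% = DMSO wells and 100% = JAK Inhibitor I control wells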
KLF5 inhibitor: kruppel-like factor 5 inhibition | DLD-1 KLF5 promoter-luciferase reporter, luminescence | inhibition, % at 5 µM | 290,000 compounds, 0.23% hits;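 active = inhibition above a per-plate limit of that plate's mean compound inhibition plus 3 SD, cut at about 60% in these data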;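 note: 0% = DMSO wells and 100% = LY294002 at 200 µM; higher means less KLF5 promoter-driven luciferase light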
APP 5UTR inh: APP translation inhibition. SH-SY5Y APP 5'UTR-luciferase reporter, luminescence. inhibition, % at 2 µM. 190,000 compounds, 0.82% hits;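 active = inhibition above a set limit, derived from the sample mean plus 3 SD, cut at about 45% in these data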
aSyn UTR inh: 5' untranslated region of α-synuclein, MLPCN primary screen; inhibition, % (tested at 7.5 µM); alpha-synuclein 5'UTR reporter, inhibitor activity; 300,000 compounds, 0.82% hits; in the data active = inhibition above about 60%;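 note: H4 neuroglioblastoma cells stably carrying SNCA 5'UTR luciferase fusion; 0% = DMSO wells and 100% = positive control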
IEC-6 cytotox: counter-screen for KLF5 inhibitors: cytotoxicity in IEC-6 cells | AID 1825 | 290,000 compounds, 0.78% hits | inhibition, % at 5 µM | IEC-6 cytotoxicity, luminescence viability; in the data active = inhibition above about 22%;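 note: 0% = plate median of test compound wells and 100% = cytotoxic reference compound wells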
Ba/F3 V617F tox: loss of viability in JAK2V617F-driven Ba/F3 cells | Ba/F3 EpoR-JAK2V617F viability, ATP luminescence | inhibition, % at 5.6 µM | 220,000 compounds, 1.1% hits;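 active = inhibition above the campaign mean plus 3 SD over all tested compounds, cut at about 24% in these data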;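 note: cytokine-independent growth of Ba/F3 cells driven by EpoR plus mutant JAK2; 0% = DMSO-treated cells and 100% = JAK inhibitor I control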
Numbers without * were called inactive; · = no result given.

SMILES	BaF3 parental	KLF5 inhibitor	APP 5UTR inh	aSyn UTR inh	IEC-6 cytotox	Ba/F3 V617F tox
COc1cc(/C=C/c2nnc3c4ccccc4ncn23)cc(OC)c1OC	43.0*	22.4	-2.3	-80.3	20.6	27.7*
CC12CN(NC(=O)c3ccccc3F)C3(C#N)CC1CCC23C (centres undefined)	90.0*	-3.8	-6.7	-10.0	3.5	4.6
Cc1ccccc1-c1nnc(-c2cccs2)o1	1.5	-3.5	-73.3	-115.9	-7.5	-1.5
FC(F)Oc1ccc(-c2c[n+]3c(n2-c2ccccc2)CCCCC3)cc1	60.4*	-9.6	·	15.1	-1.7	64.1*
COc1ccccc1N(C(=O)c1csnn1)C(C(=O)NC1CCCC1)c1ccccc1 (centres undefined)	·	-6.9	·	22.5	1.9	·
CN1/C(=C\C(=O)C[n+]2cccc(Br)c2)C(C)(C)c2ccccc21	66.7*	-10.9	0.0	-9.2	-0.5	66.5*
COc1ccc(N(CC(=O)NCCSCc2ccccc2C)S(=O)(=O)c2ccccc2)cc1	·	-3.6	·	-5.4	-5.7	·
Cn1cnc([N+](=O)[O-])c1S(=O)(=O)c1cccc(Cl)c1	101.7*	-3.5	8.9	-2.8	67.9*	86.1*
O=C(Nc1nccs1)C12CC3CC(C1)CC(C(=O)Nc1nccs1)(C3)C2	23.7	23.4	-29.4	-49.4	-12.3	49.9*
Cc1ccc2c(NC(=O)c3ccco3)cccc2n1	·	-8.2	·	1.8	-0.4	·
COc1ccccc1-n1c(-c2ccccc2)c[nH]c1=S	-3.4	-14.8	-3.6	-24.0	0.4	-6.2
OCC[C@@H]1C[C@@H](O)[C@H](O)[C@@]2(Cc3ccccc3CCO2)O1	·	-6.0	·	-14.1	-4.5	·
CN(C)C(=O)CCC(=O)N1CCCC(C(=O)c2ccc(C(F)(F)F)cc2)C1 (centres undefined)	·	-35.8	·	11.0	-3.2	·
O=C1C(=O)c2ccc(-c3ccccc3)cc2-c2ccccc21	0.7	-14.2	-9.6	118.6*	1.9	-0.9
O=Cc1cc2ccccc2nc1SCc1ccc(Cl)cc1	2.6	-3.8	2.6	95.2*	-0.5	3.0
Cc1ccc(CCC(=O)Nc2ccc(Br)cc2)o1	·	-54.6	·	-57.5	6.3	·
CCN1/C(=C/c2cc[n+](C)cc2)C=Cc2cc(C)ccc21	73.3*	-5.7	-0.6	·	-2.6	99.4*
O=C(/C=C/c1ccccc1)NC(=S)NNC(=O)c1cnccn1	6.9	-16.8	·	86.6*	-2.0	-2.9
CCCCN(CCCC)C(=O)c1cc2ccccc2c(=O)o1	36.9*	12.1	26.4	18.4	-5.9	18.8
COc1ccc(NC(=S)N2CCN(c3ncccn3)CC2)cc1	3.4	-26.8	8.2	12.5	-0.7	0.3
OCCCNC(=S)Nc1ccc2nc(-c3ccccn3)c(-c3ccccn3)nc2c1	70.6*	-43.8	0.2	0.8	-1.4	84.6*
Cc1cc(C(=O)COc2cccnc2[N+](=O)[O-])c(C)n1-c1ccccc1	5.2	-19.0	21.4	99.8*	-4.2	2.0
CC(Oc1ccccc1)C(=O)Nc1ccc(C(N)=O)cc1 (centres undefined)	0.3	6.1	-10.4	-16.1	4.4	-2.3
COc1ccc(S(=O)(=O)N2CC(C(=O)O)Oc3ccccc32)cc1 (centres undefined)	·	-57.7	·	10.5	-9.8	·
COc1ccc(/C=C2\SC(=S)N(CCC(=O)NC3C=CS(=O)(=O)C3)C2=O)cc1 (centres undefined)	·	-35.9	·	66.4*	1.3	·
SMILES	BaF3 parental	KLF5 inhibitor	APP 5UTR inh	aSyn UTR inh	IEC-6 cytotox	Ba/F3 V617F tox
Cc1nc(-c2ccccc2)cn(O)c1=O	79.4*	5.1	-0.8	-5.7	6.2	2.3
Fc1cccc(NC(=S)NNc2ccccc2)c1	·	-11.8	·	-139.9	5.6	·
Cc1ccc2c(N)c(C)ccc2c1	5.2	-35.1	-17.5	-37.8	6.3	5.5
CN(CCc1cnn(C)c1)C(=O)C1CCC(=O)N(CC2CCCCC2)C1 (centres undefined)	·	-16.2	·	-0.2	-2.0	·
O=C(Nc1ccc(Cl)cn1)c1ccccc1[N+](=O)[O-]	5.3	-13.8	-18.5	-77.3	7.4	2.0
CC1CCCN(S(=O)(=O)c2ccc(C(=O)Nc3nnc(-c4ccccc4Cl)o3)cc2)C1 (centres undefined)	-0.6	-19.8	-16.5	77.9*	-1.2	-4.4
COc1ccc(-c2c[n+]3c(n2-c2ccccc2)SCC3)cc1	61.2*	-13.1	·	9.8	1.9	73.1*
Clc1ccc(COc2cccc(CNCc3ccncc3)c2)cc1	38.1*	-33.0	-0.1	31.3	1.7	4.7
COc1cc(SC)ccc1C(=O)Nc1ncc(C)s1	-0.5	4.5	-127.6	98.1*	7.0	0.6
c1ccc(C[n+]2cccc3c4ccccc4ccc32)cc1	78.9*	6.4	1.6	-16.8	2.8	96.7*
CC[n+]1c(/C=C/c2c[nH]c3ccccc23)ccc2cc(C)ccc21	78.8*	17.2	-6.1	·	9.5	91.2*
CCN(CC)c1ccc(Nc2cc3n(c(=O)n2)CCc2cc(OC)c(OC)cc2-3)cc1	·	-59.9	·	74.2*	2.9	·
CC(=O)N1N=C(c2ccccc2)CC1c1ccc2c(c1)OCO2 (centres undefined)	·	-30.4	·	-27.3	-1.2	·
CCOc1ccc(NC(=O)Nc2cc(OCC(F)(F)F)cc(OCC(F)(F)F)c2)cc1	3.5	-11.2	-15.4	0.5	-7.4	-1.4
COCn1c(-c2ccc(OC)cc2)nc2ccccc21	5.8	-97.2	-118.3	-191.9	4.3	2.2
CC(C)Oc1ccc(Cc2cnc(N)nc2N)cc1	3.5	-8.2	8.6	8.4	-3.5	10.1
O=C(CCN1C(=O)/C(=C/c2ccccc2Cl)SC1=S)NNC(=O)c1cccnc1	1.1	5.7	·	-21.3	-2.3	2.9
Cc1ccc(Cn2c(O)c(N=NC(=S)Nc3ccccc3F)c3ccccc32)cc1	1.6	-21.9	22.4	71.4*	-3.6	-2.6
N#Cc1c(-c2ccc(Cl)cc2)c2c([nH]c1=O)-c1ccccc1OC2	51.1*	4.8	·	16.5	-1.8	11.9
C=CCNC(=S)N(CC)c1cccc2ccccc12	35.6*	-17.0	-3.6	-7.4	6.9	34.3*
Cc1cc(C)c(S(=O)(=O)Nc2ccccc2C(=O)N2CCOCC2)c(C)c1	·	7.4	·	1.1	-4.0	·
CCCC(=O)N1CCN(c2ccc(NC(=O)c3ccc([N+](=O)[O-])o3)cc2Cl)CC1	82.2*	-41.0	97.5*	-118.0	0.2	94.2*
COC(=O)N/N=C/c1cc(Br)ccc1O	9.8	-20.6	2.2	-18.8	1.7	3.3

High-throughput results as filed in PubChem.
